Data from PubChem BioAssay (EPA / NIEHS).
Records with an inconclusive call do not appear. Calls of active or inactive are those of the source. How the source made its calls: active means hit-call score of the fitted dose curve at least 0.9, where 1 is the maximum; inconclusive means response in the unintended direction; inactive means score below 0.9.

The molecules below were run against human Opioid Receptor Mu (Opiate Mu), OPRM1 (gene 4988) (UniProt P35372) (assay: NVS_GPCR_hOpiate_mu: NovaScreen (NVS) G Protein-Coupled Receptor Assay for human Opioid Receptor Mu (Opiate Mu) (AID 2283290);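 further: hits lower bound tracer signal versus DMSO meaning displacement of the ligand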).
human Opioid Receptor Mu (Opiate Mu), OPRM1 (gene 4988), sequence (P35372 whole entry, looked up): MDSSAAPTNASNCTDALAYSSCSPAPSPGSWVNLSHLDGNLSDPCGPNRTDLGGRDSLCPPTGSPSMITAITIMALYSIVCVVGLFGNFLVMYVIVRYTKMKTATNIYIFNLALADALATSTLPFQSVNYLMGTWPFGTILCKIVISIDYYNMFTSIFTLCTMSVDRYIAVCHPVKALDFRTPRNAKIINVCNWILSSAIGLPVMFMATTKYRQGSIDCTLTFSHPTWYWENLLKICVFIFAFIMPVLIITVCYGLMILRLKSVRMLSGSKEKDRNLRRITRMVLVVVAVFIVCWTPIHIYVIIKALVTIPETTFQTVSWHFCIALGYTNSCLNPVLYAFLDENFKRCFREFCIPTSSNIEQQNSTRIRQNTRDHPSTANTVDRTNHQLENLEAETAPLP
Protocol: NVS_GPCR_hOpiate_mu is a biochemical, single-readout assay that uses extracted gene-proteins from CHO in a cell-free assay. Measurements were taken 2.5 hours after chemical dosing in a 96-well plate.NVS_GPCR_hOpiate_mu is one of one assay component(s) measured or calculated from the NVS_GPCR_hOpiate_mu assay. It is designed to make measurements of radioligand binding, a form of binding reporter, as detected with scintillation counting signals by Filter-based radiodetection technology.Data from the assay component NVS_GPCR_hOpiate_mu was analyzed into 1 assay endpoint. This assay endpoint, NVS_GPCR_hOpiate_mu, was analyzed in the positive analysis fitting direction relative to DMSO as the negative control and baseline of activity. Using a type of binding reporter, loss-of-signal activity can be used to understand changes in the binding as they relate to the gene OPRM1. Furthermore, this assay endpoint can be referred to as a primary readout, because the performed assay has only produced 1 assay endpoint. To generalize the intended target to other relatable targets, this assay endpoint is annotated to the gpcr intended target family, where the subfamily is rhodopsin-like receptor.
Binding assays used specific radioligands (tritiated, iodinated) with non-radioactive competitive displacement ligands in agonist or antagonist protocols (as indicated) and various reference compounds and inhibitors to titrate specific binding to receptors and transporters. Most enzyme assays (CYPs, kinases, phosphatases, proteases, HDACs) used recombinant protein and specific substrates (fluorescence mostly, some colorimetric and radioactive) and inhibitors, followed by a biochemical separation of substrate and product. All assays for the biochemical HTS were initially run in duplicate at a single concentration (10 uM for CYP450 assays and 25 uM for all others). […] Each assay was run with positive and negative controls, and concurrent controls on every plate. The follow-up (secondary) screen tested active chemical-pairs in concentration series, as well as a few additional assays not tested in the primary screen, some selected negative inactives, and several cases re-run in the concentration series for confirmatory purposes.
In the case of `CC[C@H](c1ccc(O)cc1)[C@@H](CC)c1ccc(O)cc1`, the AC50 is reported as 1.1 µM (active). `CCCCCCCCCCCCc1ccccc1S(=O)(=O)O` was tested, and the AC50 was 15.1 µM (active). With `Cc1oc(-c2ccccc2)nc1CCOc1ccc(C[C@H](Nc2ccccc2C(=O)c2ccccc2)C(=O)O)cc1` the outcome was “inactive”. With `CCCCCCCCCCCCCC[N+](C)(C)C` the AC50 was 8.19 µM (active). In the case of `CC#C[C@]1(O)CC[C@H]2[C@@H]3CCC4=CC(=O)CCC4=C3[C@@H](c3ccc(N(C)C)cc3)C[C@@]21C`, the AC50 is reported as 0.908 µM (active). `CCCOc1sc(C(=O)N2CCC(c3cc(CN)ccc3F)CC2)c(C)c1Br` was tested, and the AC50 was 3.97 µM (active). For `CCC(=C(c1ccc(O)cc1)c1ccc(OCCN(C)C)cc1)c1ccccc1`, the AC50 was 3.93 µM (active). `CC(C)CCCCCCOC(=O)CCCCC(=O)OCCCCCCC(C)C` was tested, and the outcome was “inactive”. `CCN(CC)CCNc1ccc(CNC=O)c2sc3ccc(OC)cc3c(=O)c12` was tested, and the AC50 was 9.79 µM (active). `CC(=O)NC1(c2cccc(F)c2)CCN(CC[C@@]2(c3ccc(Cl)c(Cl)c3)CN(c3ccccc3)C(=O)CO2)CC1` was tested, and the AC50 was 10.3 µM (active). With `NC(=O)N1C(=O)C(C(=O)c2cc(Cl)cs2)c2cc(F)c(Cl)cc21` (centres undefined) the outcome was “inactive”. `O=C(O)Cc1cc(I)c(Oc2cc(I)c(O)c(I)c2)c(I)c1` was tested, and the AC50 was 14.3 µM (active). For `NC(=O)N(O)[C@@H]1C=C[C@H](Oc2cccc(Oc3ccc(F)cc3)c2)C1`, the outcome was “inactive”. `CC(C)(C)c1ccc(O)c(C(C)(C)C)c1` was tested, and the outcome was “inactive”.
